Compounds without any hit were thinned out: in the full panel of roughly 83,000, 20% have a hit.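 Plates (96-well) were seeded with cells, treated with compound at one concentration, and incubated for 48 hours before percent growth was determined.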 A number with no mark means an inactive call. The source made the active and inactive calls.
test system: SK-MEL-5 melanoma; test: NCI-60 one-dose screen, 48 h (100 = growth as untreated, 0 = no growth, -100 = all killed); details: 10 µM unless noted
Method: Growth inhibition of the SK-MEL-5 human tumor cell line is measured as a screen for anti-cancer activity. Cells are grown in 96 well plates and exposed to the test compound for 48 hours. Compounds are tested at a single concentration, which is 10^-5 M for most compounds. The reported endpoint is percent growth (GI% or GIPRCNT), where numbers from 0 - 100% represent growth inhibition, and numbers from -100% - 0 represent cell death. For example, a value of 40 represents 60% growth inhibition. A value of 0 means no net growth occurred over the course of the experiment. A value of -40 indicates 40% of cells at the beginning of the experiment died by the end of the experiment. A value of -100 means all cells are dead at the end of the experiment.
NCI-60 Human Tumor Cell Lines Screen was performed using the standard one-dose NCI protocol, which is described in more detail at https://dtp.cancer.gov/discovery_development/nci-60/default.htm.
Compounds with GIPRCNT values below 10 were considered active. Activity score was based on GIPRCNT using the following formula: […]
Score is 0 for GIPRCNT values of 100 or above, 50 for GIPRCNT values of 0, and 100 for GIPRCNT values of -100.

| SMILES | growth |
| --- | --- |
| Nc1n[nH]c2cccc(C#Cc3cccc(C(=O)Nc4ccc(Cl)c(C(F)(F)F)c4)c3)c12 | 46.7% |
| CC1(C)CCC[C@]23C(=O)O[C@](O)(C(=O)C4=C[C@@](C)(/C=C/CCCc5ccc6ccc7cccc8ccc5c6c78)CC[C@@]42O)[C@@H]13 | -96.3% (active) |
| Cc1ccc(Nc2nc(N)nc(N)c2N=O)cc1Cl | 93.5% |
| c1ccc2[nH]c(-c3ccc(-c4nccc5c4[nH]c4ccccc45)cc3)nc2c1 | 62.6% |
| COc1ccc(-c2cc(-c3ccc(Nc4nc(Nc5ccc(Cl)cc5)nc(Nc5ccc(Cl)cc5)n4)cc3)no2)cc1 | 73% |
| N#C/C(Sc1nc2sc3c(c2c(=O)n1Cc1ccccc1)CCCC3)=C1/SC=C(c2ccc(Cl)cc2)N1c1ccccc1 | 95.9% |
| CC(C)(C)[C@H](OCc1cn([C@H]2C[C@@H](O)[C@@H](CO)O2)c(=O)[nH]c1=O)c1ccc(C#Cc2ccccc2)cc1[N+](=O)[O-] | 75.4% |
| COc1ccc(-c2nc(SCCC(C)C)nc(N/N=C(/C)c3ccc(N)cc3)c2C#N)cc1 | 99.5% |
| CN(C)CCOc1ccc(/C(=C(/CCCCCCCCCC[P+](c2ccccc2)(c2ccccc2)c2ccccc2)c2ccccc2)c2ccccc2)cc1 | -97.1% (active) |
| CCOC(=O)CC1CSC(N/N=C/c2ccc(O)cc2)=N1 (stereo not given) | 102% |
| CCN(CC)c1ccc(/C=N/NC(=O)c2ccccc2Nc2ccnc(C(F)(F)F)c2)c(O)c1 | 3.96% (active) |
| O=C1NCCN1/N=C/c1c(Cl)n(Cc2ccc(Cl)cc2)c2ccccc12 | 68% |
| CSc1nn2c(-c3cc4cc(Br)ccc4oc3=O)ccnc2c1C#N | 101% |
| COc1cc2c(cc1-c1c(C)noc1C)ncc1nc(C3CCOCC3)n(C3CCC(OC(F)F)CC3)c12 (stereo not given) | 27.2% |
| FC(F)(F)c1cc(N2CCCCC2)nc(NCCCNc2ccnc3cc(Cl)ccc23)n1 | 27.1% |
| c1ccc2c(-c3cnn4cc(-c5ccc(N6CCNCC6)cc5)cnc34)ccnc2c1 | -84.7% (active) |
| O=c1cc(-c2nccc3c2[nH]c2ccccc23)c2cc(Cl)ccc2o1 | 32.1% |
| CC1(C)CC[C@]2(CO)CC[C@]3(C)[C@H](CC[C@@H]4[C@@]5(C)CC[C@H](O)C(C)(C)[C@@H]5CC[C@]43C)[C@H]2[C@H]1O | 91.8% |
| CCCNNC(=O)c1ccc(CNC(=O)/C=C/c2ccccc2)cc1 | 28.8% [2.5 µM] |
| Cc1ccc(C(F)(F)F)cc1N1CCN(C(=O)[C@H]2C[C@H]2c2ccc(C(F)(F)F)nc2)CC1 | 81.6% |

| SMILES | growth |
| --- | --- |
| O=C(Nc1ccccc1CNc1nc(Nc2ccc(OCCN3CCCC3)cc2)ncc1Cl)NC1CCCCC1 | 64.6% |
| CS(=O)(=O)c1ccc(/C(=N/NC(N)=S)c2ccc(F)cc2)cc1 | 102% |
| CC(=O)Oc1ccccc1C(=O)N(Cc1ccc2c(Cl)cc(Cl)c(O)c2n1)c1ccccc1 | 41.5% |
| COC(=O)[C@H](C)NC(=O)[C@@H]1CCCN1C(=O)CNC(=O)[C@H](C)N | 101% |
| C#Cc1cccc(Nc2nc(Cl)nc3cc(NC(=O)CCl)ccc23)c1 | -90.9% (active) |
| Cn1cc(-c2nc(-c3c[nH]c4c(Cl)nccc34)cs2)c2ccccc21 | 91.2% |
| CCN1CCN(C(=O)[C@]23CC[C@@H](C)[C@H](C)[C@@H]2C2=CC[C@@H]4[C@@]5(C)C/C(=C/c6ccncc6)C(=O)C(C)(C)[C@@H]5CC[C@@]4(C)[C@]2(C)CC3)CC1 | -12.3% (active) |
| C/C=C(/C)C(=O)O[C@@H]1CC(C)(C)CC2C34OC(=O)[C@@]21CC[C@@]3(C)[C@]1(C)CCC2C(C)(C)C(=O)CC[C@]2(C)C1C[C@@H]4O (stereo not given in full) | 27.8% |
| COC(=O)[C@H]1Cc2c([nH]c3ccccc23)[C@H](c2ccc3c(c2)OCO3)N1 | 101% |
| Cc1c(C)c2c(c(C)c1OC(=O)CCC(=O)[O-])CCC(C)(CCCCCCCCCCC[P+](c1ccccc1)(c1ccccc1)c1ccccc1)O2 (stereo not given) | -98.3% (active) |
| Oc1cccc2c1NCCC2 | -51.2% (active) |
| Cc1cc2nc(C(Cl)Cl)nc(-c3ccccc3)n2n1 | 94.4% |
| C#Cc1cccc(Nc2ncnc3ccc(-c4cnc(Cl)c(NS(C)(=O)=O)c4)cc23)c1 | -95.6% (active) |
| C(=N\Nc1nnc2n1N=C(c1ccccc1)CS2)/c1ccc(OCc2ccccc2)cc1 | 82.9% |
| O=C(/C=C/c1ccco1)c1ccc(Nc2ccnc3cc(Cl)ccc23)cc1 | 68.8% |
| Cc1nn(-c2ccccc2)c(Oc2ccccc2)c1/C=N/NC(=O)Cn1c(=O)sc2ccccc21 | -47.7% (active) |
| O=C1/C(=C/c2ccc(Br)cc2)COc2ccc(O)cc21 | 96% |
| Cn1ncc(CC(=O)O)c1-n1nnc2cc(Cl)ccc2c1=O | 110% |
| COc1ccc(/C=N/NC(=O)Cn2nnc3ccccc32)cc1 | 110% |
| CCN1C(=O)N(CC)C2C1NC(=S)N2/N=C/C=C/c1cccs1 (stereo not given) | 23.4% |

Source: PubChem BioAssay (NCI)
